Values joined by “and” are separate entries in the source; they are usually repeats but may differ in a detail not shown here. Equal entries are not always repeated. This is part of a sample that, as a whole, favours compounds with a hit. Of some 83,000 tested, about 20% had one in any assay.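 48-hour exposure, single concentration, 96-well plates; percent growth endpoint where 0 means no net growth. Active: below 10.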 Active and inactive are the calls of the source.
Experiments:
Experiment in all cases: NCI-60 one-dose screen, 48 h (100 = growth as untreated, 0 = no growth, -100 = all killed)
HT29 colon = settings: 10 µM
SNB-75 CNS = settings: 10 µM
SNB-19 CNS = settings: 10 µM
PC-3 prostate = settings: 10 µM
SK-MEL-5 melanoma = settings: 10 µM unless noted
UACC-62 melanoma = system: UACC-62 melanoma
SK-MEL-28 melanoma = settings: 10 µM
SN12C renal = settings: 10 µM
UO-31 renal = settings: 10 µM
TK-10 renal = system: TK-10 renal
ACHN renal = settings: 10 µM
CAKI-1 renal = settings: 10 µM
A498 renal = settings: 10 µM
U251 CNS = settings: 10 µM unless noted
LOX IMVI melanoma = settings: 10 µM unless noted
CCRF-CEM leukemia = settings: 10 µM
MOLT-4 leukemia = settings: 10 µM

SMILES | growth (HT29 colon) | growth (SNB-75 CNS) | growth (SNB-19 CNS) | growth (PC-3 prostate) | growth (SK-MEL-5 melanoma) | growth (UACC-62 melanoma; 10 µM) | growth (SK-MEL-28 melanoma) | growth (SN12C renal) | growth (UO-31 renal) | growth (TK-10 renal; 10 µM) | growth (ACHN renal) | growth (CAKI-1 renal) | growth (A498 renal) | growth (UACC-62 melanoma; 100 µM) | growth (TK-10 renal; 100 µM) | growth (U251 CNS) | growth (LOX IMVI melanoma) | growth (CCRF-CEM leukemia) | growth (MOLT-4 leukemia)
CS(=O)(=O)OC1CC(n2ccc(=O)[nH]c2=O)OC1COC(c1ccccc1)(c1ccccc1)c1ccccc1 (configuration not stated) | 96.1% (inactive) | 103% (inactive) | 99.8% (inactive) | 91.3% (inactive) | 101% (inactive) | 97.7% (inactive) | 104% (inactive) | 103% (inactive) | 81.5% (inactive) | 105% (inactive) | 103% (inactive) | 103% (inactive) | 107% (inactive) |  |  |  |  |  | 
CC(C)C1=C(O)C2=C(C(=O)C1=O)C1(C)CCCC(C)(C)C1CC2O (configuration not stated) |  |  |  |  |  |  |  |  |  |  |  |  |  | -73.2% (active) and -96.5% (active) | 18.6% (inactive) and -89% (active) |  |  |  | 
Cc1cc(NS(=O)(=O)c2ccc(N=Nc3cc(N=Nc4ccc(S(=O)(=O)Nc5cc(C)nc(C)n5)cc4)c4c(NC(=O)C(Cl)Cl)cccc4c3OC(=O)C(Cl)Cl)cc2)nc(C)n1 (tested in a mixture with another compound) | 118% (inactive) | 75.6% (inactive) and 61.7% (inactive) | 97.4% (inactive) and 95.7% (inactive) | 97.4% (inactive) and 106% (inactive) | 96.9% (inactive) and 87.6% (inactive) | 99.8% (inactive) and 95.8% (inactive) | 111% (inactive) | 100% (inactive) and 101% (inactive) | 68.9% (inactive) and 72.2% (inactive) | 148% (inactive) and 150% (inactive) | 89.5% (inactive) and 94.4% (inactive) | 96.7% (inactive) and 88.6% (inactive) | 116% (inactive) and 101% (inactive) |  |  | 97.5% (inactive) and 97.7% (inactive) | 92.6% (inactive) and 104% (inactive) | 95.3% (inactive) and 99.6% (inactive) | 102% (inactive) and 105% (inactive)
